Calls of active or inactive are those of the source. Rule for the calls: active = hit-call score of the fitted dose curve at least 0.9, where 1 is the maximum; inactive = score below 0.9.
What follows are compounds tested against Hepatocyte nuclear factor 6 (Homo sapiens) (UniProt Q9UBC0) (assay: ATG_HNF6_CIS: Attagene CIS-FACTORIAL HepG2 Assay for human Hepatocyte Nuclear Factor 6 (HNF6) (AID 2282952)). Settings: HepG2 Attagene cis-factorial HNF6 reporter transcription; actives raise or lower the signal.
Chain of Hepatocyte nuclear factor 6 (Homo sapiens) (Q9UBC0 whole entry, looked up): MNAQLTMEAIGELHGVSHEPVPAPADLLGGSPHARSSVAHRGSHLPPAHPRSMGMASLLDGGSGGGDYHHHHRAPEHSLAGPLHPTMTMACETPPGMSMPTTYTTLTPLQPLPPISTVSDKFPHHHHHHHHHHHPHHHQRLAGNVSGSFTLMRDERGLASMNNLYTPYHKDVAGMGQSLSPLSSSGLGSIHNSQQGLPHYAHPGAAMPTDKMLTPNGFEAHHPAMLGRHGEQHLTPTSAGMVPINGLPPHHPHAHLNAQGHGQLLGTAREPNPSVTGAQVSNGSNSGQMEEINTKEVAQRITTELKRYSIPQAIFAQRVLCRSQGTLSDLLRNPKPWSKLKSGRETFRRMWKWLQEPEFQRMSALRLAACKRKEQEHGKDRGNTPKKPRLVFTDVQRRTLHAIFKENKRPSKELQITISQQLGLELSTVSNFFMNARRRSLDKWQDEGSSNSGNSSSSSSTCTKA
Experimental: ATG_CIS is a cell-based, multiplexed-readout assay that uses HepG2, a human liver cell line, with measurements taken at 24 hours after chemical dosing in a 24-well plate.ATG_HNF6_CIS is one of 52 assay component(s) measured or calculated from the ATG_CIS assay. It is designed to make measurements of mRNA induction, a form of inducible reporter, as detected with fluorescence intensity signals by Reverse transcription polymerase chain reaction (RT-PCR) and Capillary electrophoresis technology.Data from the assay component ATG_HNF6_CIS was analyzed into 1 assay endpoint. This assay endpoint, ATG_HNF6_CIS, was analyzed with bidirectional fitting relative to DMSO as the negative control and baseline of activity. Using a type of inducible reporter, measures of mRNA for gain or loss-of-signal activity can be used to understand the reporter gene at the transcription factor-level as they relate to the gene ONECUT1. Furthermore, this assay endpoint can be referred to as a primary readout, because this assay has produced multiple assay endpoints where this one serves a reporter gene function. To generalize the intended target to other relatable targets, this assay endpoint is annotated to the dna binding intended target family, where the subfamily is homeobox protein.
Human liver HepG2 cells are transiently transfected with multiple reporter transcription units (MRTUs) in 6-well plates using FuGene 6 reagent (Roche; 3 ml FuGene/1 mg DNA). The MRTU constructs are regulated by a cis-regulating element (promoter). […] A major difference between the CIS and TRANS system is that in CIS activities of endogenous TFs are measured, whereas the TRANS assay evaluates changes in activities of exogenous, chimeric NR-Gal4 proteins. […] At the end of 24 hour incubation, total RNA was isolated using TriZol reagent (Invitrogen). The isolated RNA is then reverse-transcribed using oligo(dT) primer and Mo-MLV reverse transcriptase (Invitrogen) with DNAse I (Ambion) treatment for 30 min. The one-tenth of the produced cDNA was amplified by PCR using Taq DNA polymerase (Invitrogen) and two reporter sequence-specific primers. The PCR products were fluorescently labeled by primer extension with 6-arboxyfluorescein (6-FAM) 5'-labeled reporter sequence-specific primer (2 min at 95 C, 20 s at 68 C and 10 min at 72 C) and these products were digested with 5U of HpaI (New England Biolabs) for 2h at 37 C. The fragments were purified using Qiaquick PCR columns (Qiagen), analyzed on an ABI 3130xL genetic analyzer (Applied Biosystems) with peak positions identified by using a set of X-rhodamine (ROX)-labeled MapMarker1000 molecular weight standards (BioVentures). The raw capillary electrophoresis data was processed using Attagraph software (Attagene).
In the case of `O=C(N[C@@H](Cc1ccccc1)[C@@H](O)C(=O)N1C[C@@H](O)[C@@H](O)C1)c1cc2cc(Cl)ccc2[nH]1`, the outcome is reported as “inactive”.
In the case of `Nc1ccccc1N`, the outcome is reported as “inactive”.
In the case of `CNC(=O)[C@H]1O[C@@H](n2cnc3c(NCc4cc(Cl)ccc4OCc4cc(C)no4)ncnc32)[C@H](O)[C@@H]1N`, the outcome is reported as “inactive”.
In the case of `O=C(O)CCCCC(=O)O`, the outcome is reported as “inactive”.
With `CCCCCCOCCO` the outcome was “inactive”.
`Cc1nc(-c2ccc3c(c2)CCN(CCC2CCC(NC(=O)/C=C/c4ccc(F)cc4)CC2)CC3)no1` (stereo not given) was tested, and the outcome was “inactive”.
For `COc1cc(S(=O)(=O)O)c(C)cc1N=Nc1c(O)ccc2cc(S(=O)(=O)O)ccc12`, the outcome was “inactive”.
`C=CCc1ccc(O)c(OC)c1` was tested, and the outcome was “inactive”.
`NS(=O)(=O)c1cc2c(cc1Cl)NCNS2(=O)=O` was tested, and the outcome was “inactive”.
For `C[Si]1(C)O[Si](C)(C)O[Si](C)(C)O[Si](C)(C)O1`, the outcome was “inactive”.
With `CN1CCN(Cc2cc(-c3ccc4[nH]c(=O)oc4c3)co2)[C@@H](c2ccc(F)cc2)C1` the outcome was “inactive”.
With `Cc1oc(-c2ccccc2)nc1CCOc1cccc2c1ccn2CCC(=O)O` the outcome was “inactive”.
`Cc1ccccc1Cl` was tested, and the outcome was “inactive”.
For `O=c1[nH]cc(F)c(=O)[nH]1`, the outcome was “inactive”.
With `C[C@]12C=CC(=O)C=C1CC[C@@H]1[C@@H]2C(=O)C[C@@]2(C)[C@H]1CC[C@]2(O)C(=O)CO` the outcome was “inactive”.
For `Cc1ccc(N(C)C)cc1`, the outcome was “inactive”.
`CCOc1ccc2c(c1)C(C)=CC(C)(C)N2` was tested, and the outcome was “inactive”.
With `CC(C)(C)c1cc(O)c(C(C)(C)C)cc1O` the outcome was “inactive”.
`COc1ccc(C)cc1N` was tested, and the outcome was “inactive”.
In the case of `COc1cc(/C=C/C(=O)CC(=O)/C=C/c2ccc(O)c(OC)c2)ccc1O`, the AC50 is reported as 47.4 µM (active).
`O=C(OCCCCCOC(=O)c1ccccc1)c1ccccc1` was tested, and the outcome was “inactive”.
`Cc1cccc([N+](=O)[O-])c1C` was tested, and the outcome was “inactive”.
In the case of `CCCCCCCCCCCCCCCC`, the outcome is reported as “inactive”.
In the case of `C=CCOC(=O)c1ccccc1C(=O)OCC=C`, the outcome is reported as “inactive”.
For `CCCCc1ccc2c(n1)[C@@H](c1ccc(OC)cc1C[C@H](C)C(=O)O)[C@H](C(=O)O)[C@H]2c1ccc2c(c1)OCO2`, the outcome was “inactive”.
For `FC(F)(F)C(F)(F)C(F)(F)C(F)(F)C(F)(F)C(F)(F)CCI`, the outcome was “inactive”.
With `CCCCCCCCCCCCCO` the outcome was “inactive”.
In the case of `COc1ccc(S(=O)(=O)N2C(=O)[C@@](c3ccccc3OC)(N3C[C@H](O)C[C@H]3C(=O)N(C)C)c3cc(Cl)ccc32)c(OC)c1`, the outcome is reported as “inactive”.
With `Nc1ccc(S(=O)(=O)c2ccc(N)cc2)cc1` the outcome was “inactive”.
In the case of `CCCCCCCCCCC`, the outcome is reported as “inactive”.
For `O=[N+]([O-])C(CO)(CO)CO`, the outcome was “inactive”.
In the case of `CCCCCCCCCCCCCCCCCC(=O)O`, the outcome is reported as “inactive”.
`CC(=O)OCCOCCOCCOC(C)=O` was tested, and the outcome was “inactive”.
With `NC(=O)Cn1c(=O)cc(CCN2CCN(c3nccc4sccc34)CC2)c2ccc(F)cc21` the outcome was “inactive”.
For `CC(=O)Oc1ccccc1C(=O)O`, the outcome was “inactive”.
For `CC(=O)C(C)=CC1C(C)=CCCC1(C)C` (stereo not given), the outcome was “inactive”.
`CC(=O)OC/C=C(\C)CCC=C(C)C` was tested, and the outcome was “inactive”.
In the case of `Oc1ccc2c(c1)OC[C@@H](N1CCC(O)(c3ccc(F)cc3)CC1)[C@H]2O`, the outcome is reported as “inactive”.
`Cc1ccc2ncccc2c1` was tested, and the outcome was “inactive”.
For `CC1(C)CC(N=C=O)CC(C)(CN=C=O)C1` (stereo not given), the outcome was “inactive”.

— PubChem BioAssay (EPA / NIEHS)
